From the supplement of paper PMC6555819

Experiments:
Test in all cases: PBM binding z-score (relative to random genomic background probes); higher = stronger binding; sequences stand for … in GC…GCGATTGACAGCGTAGAATGAAGG
[1] = test system: RARb homodimer (NR concentration 270 nM)
Summary of the method: (§1)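 Custom Agilent 4×180K protein-binding microarrays carried double-stranded probes, each with a 34-nt variable region. These regions held direct-repeat seeds, single-nucleotide variants, half-site ablations and random human genomic background sequences. Ligand-free nuclear receptor dimers were incubated on the arrays for 1 h, antibodies against each partner (one per run) detected binding, and scanned fluorescence was regression-normalized. Binding z-scores take the random background probes as reference.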

[2] = test system: RARg:RXRa (NR concentration 270 nM, RXRa partner concentration 90 nM)
Summary of the method: as §1

[3] = test system: RARg homodimer (NR concentration 270 nM)
Summary of the method: as §1

[4] = test system: RXRa DBDmut IVT, anti-RXR (DBD mutation: RXRa K156A/R161A, NR concentration 90 nM)
Summary of the method: as §1

[5] = test system: RXRa homodimer (NR concentration 180 nM)
Summary of the method: as §1

[6] = test system: THRa:RXRa (NR concentration 90 nM, RXRa partner concentration 90 nM)
Summary of the method: as §1

[7] = test system: THRa homodimer (NR concentration 90 nM)
Summary of the method: as §1

[8] = test system: VDR:RXRa (NR concentration 270 nM, RXRa partner concentration 90 nM)
Summary of the method: as §1

[9] = test system: VDR homodimer (NR concentration 270 nM)
Summary of the method: as §1

| Sequence | PBM binding z-score [1] | PBM binding z-score [2] | PBM binding z-score [3] | PBM binding z-score [4] | PBM binding z-score [5] | PBM binding z-score [6] | PBM binding z-score [7] | PBM binding z-score [8] | PBM binding z-score [9] |
| --- | --- | --- | --- | --- | --- | --- | --- | --- | --- |
| AAATGTAGGTTAGGGTCATTCAGAAAGTAGGGAA | 3.49 | 3.99 | 3.4 | 2.78 | 5.29 | 4.02 | 3.35 | 4.55 | 3.92 |
| CCAGACAGGTGAAAGGTAACTCCGTCTGGTACGC | 0.693 | 1.23 | 0.537 | -0.24 | 2.07 | 0.859 | -0.16 | 0.557 | -0.193 |
| CAAACTAGGTCACGAGGTCAAAGTCCGCTTCCCG | 5.59 | 7.56 | 6.9 | 3.1 | 7.59 | 4.76 | 4.67 | 6.42 | 4.9 |
| CACACTAGGTCAAAGGTCAAAGTCGAGCCAACCA | 5.42 | 9.01 | 7.38 | 3.45 | 10.4 | 4.85 | 2.4 | 6.85 | 4.12 |
| CGAACTAGGTCACCAGGACAGTCAAGAGGTTGGA | 3.44 | 4.37 | 5.18 | 1.24 | 3.33 | 3.46 | 1.89 | 2.18 | 0.612 |
| AGTCAAAGTTCAGGACGAGGTAAAGTAAAGCACG | 3.05 | 4.76 | 4.51 | 3.04 | 3.22 | 3.78 | 1.51 | 3.01 | 2.35 |
| AGAATGGGGTTATTAAGATCAGGGAATTGCGGTC | 1.53 | 1.85 | 0.796 | 2.11 | 3.5 | 2.6 | 1.56 | 4.05 | 2.41 |
| AATACAGGGTGATCGTAGGCCAGAGTACGCACAG | 0.66 | 0.545 | 0.556 | -0.0921 | 0.57 | 1.73 | 0.135 | 0.0765 | 0.376 |
| TCTGCTAGGTCAACGATGGTCAGCGAATCTGCTA | 3.42 | 4.03 | 4.75 | 0.927 | 2.57 | 3.15 | 0.707 | 1.66 | -0.22 |
| CGTCTAAGGTCAAGGTCAGTGAAAGAGACTCGAA | 5.28 | 7.24 | 8.01 | 4.05 | 7.32 | 4.53 | 4.38 | 5 | 3.2 |
| ATATGTAGGTTAGGGGCATTCAGAAAGTAGGGAA | 2.01 | 1.14 | 1.14 | 1.45 | 1.21 | 1.73 | 1.35 | 1.44 | 1.82 |
| CGAACTAGGTCACCAGTACAGTGAAGAGGTTGGA | 3.14 | 4.38 | 5.54 | 1.33 | 3.2 | 3.09 | 1.33 | 2.27 | 0.782 |
| AGACAAAGTTCAGGACGAGGTAACGTAAAGCACG | 3.04 | 4.75 | 4.73 | 2.87 | 2.9 | 3.86 | 1.51 | 2.91 | 2.08 |
| CCTAGTAGGTTACGAGGGGGCATTCAGTGCGAAT | 2.39 | 3.44 | 2.96 | 1.47 | 2.43 | 3.91 | 0.978 | 5.12 | 3.98 |
| AGTCAAAGTTCTTCTAGGTAACGTAAGATATGCT | 0.172 | 0.404 | 0.586 | 1.41 | -0.133 | 1.71 | 0.292 | 0.489 | 0.746 |
| ATAGAAAGGTCGAAGGTGAGTATACCCACCCGAA | 2.36 | 4.23 | 3.8 | 0.55 | 4.9 | 2 | 0.0452 | 2.88 | 0.757 |
| ATCTCTAGGTCAAAGTTCAGTGAATCCCGAGGAT | 4.18 | 6.01 | 5.62 | 2.65 | 6.97 | 3.76 | 1.76 | 4.4 | 3.19 |
| CGAACTAGGTCAAAGGACAGTGTAAGGCGACGTA | 3.11 | 4.01 | 4.55 | 1.32 | 3.01 | 2.9 | 0.826 | 1.58 | 0.391 |
| TCTAGTTGGTCAAAGGTCAAACACTCGAAATGCG | 5.02 | 7.43 | 6.41 | 2.11 | 8.23 | 4.04 | 1.45 | 5.41 | 3.12 |
| CCGTACGGGTCAAGGTTATAGCACGGGTGGTACG | 3.24 | 4.93 | 4.6 | 0.337 | 5.61 | 3.09 | 0.588 | 3.43 | 1.37 |
| TCTAGCAGGCCATAGGGTCACTCAAGAGGTACGG | 3.27 | 3.6 | 2.95 | 0.333 | 3.87 | 3.25 | 1.93 | 2.62 | 1.64 |
| CGAACTATGTCAAGGACAGTGAATCTCCGCACGC | 0.507 | 0.587 | 0.808 | 0.328 | 0.197 | 1.76 | 1.21 | -0.248 | -0.0899 |
| CAGACTAGGTCAAAGGTCAAAGTCGAGCCAACCA | 5.25 | 8.9 | 7.48 | 3.08 | 10.3 | 4.68 | 1.38 | 6.58 | 3.17 |
| CGAACTAGATCAAAGGACAGTGAAAGGCGACGTA | 0.779 | 0.0763 | 0.823 | -0.208 | -0.0824 | 0.0238 | -0.506 | -0.333 | 0.0452 |
| GCTGCTAGGTAAGGTTGGTCAGCTAACGGGTACG | 0.738 | -0.277 | -0.313 | -0.185 | -0.296 | 0.277 | -0.184 | -0.447 | -0.0228 |
| TCTCGGAGGACACGAAGGTCAAAGCTTTCCAGAG | 4.15 | 4.3 | 4.3 | 1.15 | 3.26 | 3.4 | 1.44 | 3.87 | 2.67 |
